Measured values as given in PubChem BioAssay (EPA / NIEHS).
Inconclusive results are not listed. The source made the active and inactive calls. How the source made its calls, unless noted: active means hit-call score of the fitted dose curve at least 0.9, where 1 is the maximum; inactive means score below 0.9.

Key:
[1] = read-out: Nuclear factor erythroid 2-related factor 2 (Homo sapiens) (UniProt Q16236); test: LTEA_HepaRG_NFE2L2: Life Technologies and Expression Analysis (LTEA) Assay for Nuclear factor erythroid 2-related factor 2 (NFE2L2) Transcription Factor using HepaRG (AID 2283527); conditions: mRNA level, 48 h; actives raise or lower the signal
Procedure, shortened: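 NFE2L2 transcript level was read by qRT-PCR (housekeeping ACTB/GAPDH/POLR2A normalisation) after 48 h chemical treatment of HepaRG in serum-free induction medium. Duplicate 8-point half-log curves, top 100 uM, 0.5% DMSO vehicle; up- or down-regulation fitted against vehicle.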

[2] = read-out: succinate dehydrogenase complex iron sulfur subunit B (SDHB), SDHB (gene 6390); test: LTEA_HepaRG_SDHB: Life Technologies and Expression Analysis (LTEA) Assay for succinate dehydrogenase complex iron sulfur subunit B (SDHB) using HepaRG (AID 2283528); conditions: mRNA level, 48 h; actives raise or lower the signal
Procedure, shortened: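 HepaRG, 48 h exposure, 8-pt half-log series from 100 uM in 0.5% DMSO, duplicates. Readout: SDHB mRNA by Fluidigm qRT-PCR vs housekeeping genes; bidirectional fit relative to DMSO.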

[3] = read-out: Signal transducer and activator of transcription 3 (Homo sapiens) (UniProt P40763); test: LTEA_HepaRG_STAT3: Life Technologies and Expression Analysis (LTEA) Assay for Signal transducer and activator of transcription (STAT3) using HepaRG (AID 2283529); conditions: mRNA level, 48 h; actives raise or lower the signal
Procedure, shortened: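 STAT3 transcript quantified by qRT-PCR against three housekeeping genes (ACTB, GAPDH, POLR2A), fitted both directions relative to DMSO. HepaRG cultures exposed 48 h to eight half-log concentrations, top 100 uM, 0.5% DMSO, serum-free induction medium.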

[4] = read-out: solute carrier (SLCO1B1), SLCO1B1 (gene 10599); test: LTEA_HepaRG_SLCO1B1: Life Technologies and Expression Analysis (LTEA) Assay for solute carrier (SLCO1B1) using HepaRG (AID 2283530); conditions: mRNA level, 48 h; actives raise or lower the signal
Procedure, shortened: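 HepaRG, serum-free induction medium, 48 h dosing, 8-pt half-log from 100 uM, 0.5% DMSO vehicle, duplicates. Readout: SLCO1B1 mRNA, qRT-PCR, ACTB/GAPDH/POLR2A normalization; up or down fit vs DMSO.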

[5] = read-out: sulfotransferase 2A1 (SULT2A1), SULT2A1 (gene 6822); test: LTEA_HepaRG_SULT2A1: Life Technologies and Expression Analysis (LTEA) Assay for sulfotransferase 2A1 (SULT2A1) using HepaRG (AID 2283531); conditions: mRNA level, 48 h; actives raise or lower the signal
Procedure, shortened: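 Transcript levels of SULT2A1, quantified by qRT-PCR and normalized to three housekeeping genes, serve as the readout. Human HepaRG cultures receive test chemicals for 48 h at up to 100 uM in half-log steps, with 0.5% DMSO vehicle.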

[6] = read-out: Transforming Growth Factor (TGFA), TGFA (gene 7039); test: LTEA_HepaRG_TGFA: Life Technologies and Expression Analysis (LTEA) Assay for Transforming Growth Factor (TGFA) using HepaRG (AID 2283532); conditions: mRNA level, 48 h; actives raise or lower the signal
Procedure, shortened: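 TGFA transcript quantified by qRT-PCR (Fluidigm arrays) against three housekeeping genes, after 48 hours chemical treatment of HepaRG cells. Top concentration 100 uM with half-log dilutions, 8 points, duplicates, 0.5% DMSO.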

[7] = read-out: Transforming Growth Factor (TGFB1), TGFB1 (gene 7040); test: LTEA_HepaRG_TGFB1: Life Technologies and Expression Analysis (LTEA) Assay for Transforming Growth Factor (TGFB1) Transporter using HepaRG (AID 2283533); conditions: mRNA level, 48 h; actives raise or lower the signal
Procedure, shortened: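 HepaRG, 48 h post-plating, switched to serum-free induction medium; chemicals 100 uM top, half-log, 8 pts, 0.5% DMSO, dup; 48 h exposure; RNA → Fluidigm TaqMan qRT-PCR; norm ACTB/GAPDH/POLR2A; bidirectional fit vs DMSO.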

TIMP1, TIMP1 (gene 7076) = test: LTEA_HepaRG_TIMP1: Life Technologies and Expression Analysis (LTEA) Assay for TIMP1 using HepaRG (AID 2283534); conditions: mRNA level, 48 h; actives raise or lower the signal;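 further: TaqMan qRT-PCR signal normalized to ACTB GAPDH and POLR2A housekeeping genes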
Procedure, shortened: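 Readout is TIMP1 mRNA level measured by qRT-PCR and normalized to three housekeeping genes. Human HepaRG cells were treated for 48 h in duplicate at eight concentrations up to 100 uM (0.5% DMSO); gain or loss fitted against DMSO.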

[8] = read-out: Tumor necrosis factor receptor 1 (TNFRSF1A), TNFRSF1A (gene 7132); test: LTEA_HepaRG_TNFRSF1A: Life Technologies and Expression Analysis (LTEA) Assay for Tumor necrosis factor receptor 1 (TNFRSF1A) using HepaRG (AID 2283535); conditions: mRNA level, 48 h; actives raise or lower the signal
Procedure, shortened: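 Read-out is TNFRSF1A transcript level by TaqMan qRT-PCR, normalized to three housekeeping genes, scored as gain or loss of signal versus 0.5% DMSO. Human HepaRG cells received test chemicals for 48 h at up to 100 uM (half-log series).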

[9] = read-out: Thyroid Hormone Responsive (THRSP), THRSP (gene 7069); test: LTEA_HepaRG_THRSP: Life Technologies and Expression Analysis (LTEA) Assay for Thyroid Hormone Responsive (THRSP) using HepaRG (AID 2283536); conditions: mRNA level, 48 h; actives raise or lower the signal
Procedure, shortened: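 THRSP transcript quantified by Fluidigm qRT-PCR against three housekeeping genes after 48 h chemical exposure of HepaRG cells in serum-free induction medium; eight-point half-log series, top 100 uM, 0.5% DMSO vehicle, duplicate wells.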

[10] = read-out: Cellular tumor antigen p53 (Homo sapiens) (UniProt P04637); test: LTEA_HepaRG_TP53: Life Technologies and Expression Analysis (LTEA) Assay for Tumor Protein P53 (TP53) using HepaRG (AID 2283537); conditions: mRNA level, 48 h; actives raise or lower the signal
Procedure, shortened: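 HepaRG, 48 h exposure, top 100 uM, half-log 8-point, 0.5% DMSO vehicle, duplicates. Read: TP53 mRNA by TaqMan qRT-PCR, normalised to ACTB/GAPDH/POLR2A; bidirectional fit vs DMSO.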

[11] = read-out: UDP glucuronosyltransferase (UGT1A1), UGT1A1 (gene 54658); test: LTEA_HepaRG_UGT1A1: Life Technologies and Expression Analysis (LTEA) Assay for UDP glucuronosyltransferase (UGT1A1) using HepaRG (AID 2283538); conditions: mRNA level, 48 h; actives raise or lower the signal
Procedure, shortened: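 HepaRG, 48 h chemical exposure (top 100 uM, half-log 8-pt, 0.5% DMSO vehicle), duplicate wells; qRT-PCR (TaqMan, Fluidigm array) for UGT1A1 mRNA, housekeeping-normalized; bidirectional curve fit vs DMSO baseline.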

[12] = read-out: UDP glucuronosyltransferase (UGT1A6), UGT1A6 (gene 54578); test: LTEA_HepaRG_UGT1A6: Life Technologies and Expression Analysis (LTEA) Assay for UDP glucuronosyltransferase (UGT1A6) using HepaRG (AID 2283539); conditions: mRNA level, 48 h; actives raise or lower the signal
Procedure, shortened: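 HepaRG, 48 h post-plating switch to serum-free induction medium; chemical 48 h, 100 uM top, half-log x8, duplicate, 0.5% DMSO. Phenobarbital 1mM induction control. UGT1A6 mRNA by TaqMan qRT-PCR; gain/loss fit vs DMSO.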

[13] = read-out: X-box binding protein 1 (XBP1), XBP1 (gene 7494); test: LTEA_HepaRG_XBP1: Life Technologies and Expression Analysis (LTEA) Assay for X-box binding protein 1 (XBP1) using HepaRG (AID 2283540); conditions: mRNA level, 48 h; actives raise or lower the signal
Procedure, shortened: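 Transcript levels of XBP1, measured by qRT-PCR and normalised to three housekeeping genes, were fitted bidirectionally relative to 0.5% DMSO controls. Human HepaRG cells received eight-point half-log dilutions from 100 uM for 48 h.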

[14] = LTEA_HepaRG_LDH_cytotoxicity: Cytotoxicity Assessment in the Life Technologies and Expression Analysis (LTEA) Assay (AID 2283563; active means hit-call score of the fitted dose curve at least 0.9, where 1 is the maximum)
Procedure, shortened: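 Cells were thawed and plated for 48 h. Medium was then replaced with serum-free induction medium. Chemicals (8 half-log points, maximum 100 uM, 0.5% DMSO) were added in duplicate for 48 h, after which spent medium was assayed for LDH.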

[15] = ATG_XTT_Cytotoxicity: Cytotoxicity Assessment in the Attagene TRANS-FACTORIAL HepG2 Assay (AID 2283584; active means hit-call score of the fitted dose curve at least 0.9, where 1 is the maximum)
Procedure, shortened: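 Cells: human HepG2, transiently transfected with MRTU reporter constructs. Exposure 24 h. Readout: XTT, cell number. Baseline/neg ctrl DMSO; loss-of-signal scored.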

[16] = TOX21_p53_BLA_p2_viability: Viability Assessment in the Tox21 HCT-116 p53 Agonism Beta-lactamase Assay, Phase 2 (AID 2283591; active means hit-call score of the fitted dose curve at least 0.9, where 1 is the maximum;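 further: compound exposure lasted 16 h at 37 °C; actives lower the ATP signal meaning cytotoxicity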)
Procedure, shortened: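 Cytotoxicity readout: CellTiter-Glo ATP luminescence, 30 min at room temperature, after the beta-lactamase read. Cells were HCT116 exposed 16 h at 37C to compounds pin-transferred at 217-fold dilution from DMSO stocks.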

[17] = biological target: Cellular tumor antigen p53 (Homo sapiens) (UniProt P04637); test: TOX21_p53_BLA_p2_ratio: Tox21 HCT-116 p53 Agonism Beta-lactamase Assay, Ratio, Phase 2 (AID 2283592; active means hit-call score of the fitted dose curve at least 0.9, where 1 is the maximum)
Sequence of Cellular tumor antigen p53 (Homo sapiens) (P04637 whole entry, looked up): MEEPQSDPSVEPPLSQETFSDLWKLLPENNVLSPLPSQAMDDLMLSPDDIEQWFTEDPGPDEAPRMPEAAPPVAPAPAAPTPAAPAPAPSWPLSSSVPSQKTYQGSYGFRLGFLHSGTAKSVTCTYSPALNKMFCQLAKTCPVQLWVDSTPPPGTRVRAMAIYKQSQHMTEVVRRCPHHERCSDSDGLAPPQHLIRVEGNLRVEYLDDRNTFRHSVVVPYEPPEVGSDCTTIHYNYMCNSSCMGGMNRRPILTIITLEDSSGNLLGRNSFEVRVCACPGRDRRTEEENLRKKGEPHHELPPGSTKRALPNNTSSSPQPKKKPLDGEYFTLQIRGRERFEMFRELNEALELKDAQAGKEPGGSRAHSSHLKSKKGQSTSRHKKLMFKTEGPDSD
Procedure, shortened: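 Plated HCT116 p53-bla cells (4000/well) received compound after 5 h, then 16 h at 37C/5% CO2. CCF4-AM added, 2 h RT. Ratio of 460 to 530 nm emission taken as the p53 reporter signal.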

[18] = biological target: Cellular tumor antigen p53 (Homo sapiens) (UniProt P04637); test: TOX21_p53_BLA_p3_ratio: Tox21 HCT-116 p53 Agonism Beta-lactamase Assay, Ratio, Phase 3 (AID 2283596; active means hit-call score of the fitted dose curve at least 0.9, where 1 is the maximum)
Procedure, shortened: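 Cells were seeded at 4000/well, rested 5 h at 37C, then dosed with DMSO compound solutions (217-fold dilution) for 16 h. CCF4-AM substrate was loaded for 2 h at room temperature, and the 460/530 nm emission ratio was fitted for gain of signal versus DMSO.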

[19] = TOX21_p53_BLA_p3_viability: Viability Assessment in the Tox21 HCT-116 p53 Agonism Beta-lactamase Assay, Phase 3 (AID 2283593; active means hit-call score of the fitted dose curve at least 0.9, where 1 is the maximum;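 further: cells exposed to compound for 16 h before reading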)
Procedure, shortened: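 Cellular ATP was quantified by CellTiter-Glo luminescence, read after 30 min at room temperature. Beforehand, HCT116 cells (4000/well) received compound 5 h post-seeding, 217-fold diluted from DMSO, then incubated 16 h at 37C.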

Measured: AC50

Sequence of Nuclear factor erythroid 2-related factor 2 (Homo sapiens) (Q16236 whole entry, looked up): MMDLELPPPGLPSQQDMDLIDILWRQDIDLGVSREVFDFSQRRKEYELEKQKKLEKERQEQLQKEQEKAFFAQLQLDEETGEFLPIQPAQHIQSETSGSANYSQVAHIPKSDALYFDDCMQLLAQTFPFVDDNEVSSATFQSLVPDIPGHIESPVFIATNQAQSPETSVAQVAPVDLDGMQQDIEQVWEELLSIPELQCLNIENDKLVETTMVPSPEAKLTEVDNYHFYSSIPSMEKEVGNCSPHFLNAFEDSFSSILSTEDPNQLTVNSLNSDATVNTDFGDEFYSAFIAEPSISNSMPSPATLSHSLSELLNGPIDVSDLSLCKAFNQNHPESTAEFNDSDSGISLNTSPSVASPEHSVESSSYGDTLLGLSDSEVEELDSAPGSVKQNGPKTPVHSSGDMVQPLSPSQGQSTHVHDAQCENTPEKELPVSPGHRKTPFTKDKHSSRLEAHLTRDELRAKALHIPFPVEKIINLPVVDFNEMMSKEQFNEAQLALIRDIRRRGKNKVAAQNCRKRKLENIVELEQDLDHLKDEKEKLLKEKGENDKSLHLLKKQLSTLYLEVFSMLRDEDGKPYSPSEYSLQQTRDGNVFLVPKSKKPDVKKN
Sequence of Signal transducer and activator of transcription 3 (Homo sapiens) (P40763 whole entry, looked up): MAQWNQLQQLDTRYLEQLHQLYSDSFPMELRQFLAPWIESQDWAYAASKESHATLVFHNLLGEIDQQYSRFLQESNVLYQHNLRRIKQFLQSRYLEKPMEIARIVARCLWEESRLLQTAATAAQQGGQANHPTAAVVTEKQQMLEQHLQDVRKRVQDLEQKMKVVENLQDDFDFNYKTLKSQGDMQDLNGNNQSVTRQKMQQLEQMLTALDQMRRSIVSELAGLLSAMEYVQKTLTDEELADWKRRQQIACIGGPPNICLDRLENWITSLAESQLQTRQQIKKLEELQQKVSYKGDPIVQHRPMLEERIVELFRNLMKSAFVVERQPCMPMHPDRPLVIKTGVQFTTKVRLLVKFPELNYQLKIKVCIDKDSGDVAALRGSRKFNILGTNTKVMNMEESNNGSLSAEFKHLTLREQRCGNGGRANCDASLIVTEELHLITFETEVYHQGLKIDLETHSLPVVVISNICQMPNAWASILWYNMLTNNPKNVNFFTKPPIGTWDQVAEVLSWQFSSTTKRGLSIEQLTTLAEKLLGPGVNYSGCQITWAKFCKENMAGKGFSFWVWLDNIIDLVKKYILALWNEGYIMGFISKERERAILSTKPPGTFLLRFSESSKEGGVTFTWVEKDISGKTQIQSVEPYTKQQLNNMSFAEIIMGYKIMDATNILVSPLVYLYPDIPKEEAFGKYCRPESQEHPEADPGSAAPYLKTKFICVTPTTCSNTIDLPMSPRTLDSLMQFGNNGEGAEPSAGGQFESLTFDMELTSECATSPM

CC=Cc1ccc(O)c(OC)c1
not listed: [19]
inactive: all other assays above

C[C@]12C=CC(=O)C=C1CC[C@@H]1[C@@H]2C(=O)C[C@@]2(C)[C@H]1CC[C@]2(O)C(=O)CO
active: [11] 50 µM
not listed: TIMP1, TIMP1 (gene 7076) | [18]
inactive: all other assays above

FC(F)(F)C(F)(F)C(F)(F)C(F)(F)C(F)(F)C(F)(F)CCI
not listed: TIMP1, TIMP1 (gene 7076) | [16]
inactive: all other assays above

Oc1ccc2c(c1)OC[C@@H](N1CCC(O)(c3ccc(F)cc3)CC1)[C@H]2O
not listed: [12] | [15] | [16] | [19]
inactive: all other assays above

CCCCCCCCCCCCCCCC
not listed: [12] | [15]
inactive: all other assays above

NS(=O)(=O)c1cc2c(cc1Cl)NCNS2(=O)=O
not listed: [12] | [15]
inactive: all other assays above

Cc1ccc(Cl)cc1
not listed: [9] | [19]
inactive: all other assays above

CCCCCCCCCCCCCO
not listed: TIMP1, TIMP1 (gene 7076) | [16]
inactive: all other assays above

O=C(O)CCCCC(=O)O
not listed: TIMP1, TIMP1 (gene 7076)
inactive: all other assays above

Nc1ccc2c(c1)C(=O)c1ccccc1C2=O
active: [1] 27.8 µM | [4] 4.66 µM | [9] 6.08 µM | [10] 18.2 µM | [11] 7.74 µM | [13] 10.3 µM
not listed: [8]
inactive: all other assays above

COCCOC[C@H](CC1(C(=O)NC2CCC(C(=O)O)CC2)CCCC1)C(=O)Oc1ccc2c(c1)CCC2 (stereo partly specified)
not listed: [12] | [15]
inactive: all other assays above

O=c1c(O)c(-c2ccc(O)c(O)c2)oc2cc(O)cc(O)c12
active: [4] 86.8 µM | [11] 0.322 µM | [17] 20.2 µM [middle of 4 runs]
not listed: [12] | [15] | [18]
inactive: all other assays above

Cc1nc(C)nc(N2C[C@@H](C)N(c3ccnc([C@@H](C)O)n3)[C@@H](C)C2)n1
not listed: TIMP1, TIMP1 (gene 7076) | [15] | [18]
inactive: all other assays above

C=CCc1ccc(O)c(OC)c1
not listed: [12] | [15]
inactive: all other assays above
